In publication PMC5540273 (PLoS ONE, 2017):

Assays:
Details in all cases: concentration: 1 μM, replicates: in singlicate; n = 1
PRKCQ = tested on: PRKCQ
PRKD1 = tested on: PRKD1
PRKD2 = tested on: PRKD2
PRKD3 = tested on: PRKD3
PRKG1 = tested on: PRKG1
PRKG2 = tested on: PRKG2
PRKR = tested on: T1, PRKR
T1 construct: gene EIF2AK2

PRKX = tested on: PRKX
PRP4 = tested on: PRP4
PYK2 = tested on: T2, PYK2
T2 construct: gene PTK2B

QSK = tested on: QSK
RAF1 = tested on: RAF1
RET = tested on: RET
RIOK1 = tested on: RIOK1
RIOK2 = tested on: RIOK2
RIOK3 = tested on: RIOK3
RIPK1 = tested on: RIPK1
RIPK2 = tested on: RIPK2
RIPK4 = tested on: RIPK4
RIPK5 = tested on: RIPK5
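Further: KINOMEscan kinase panel screen.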

Structure (SMILES) | %Inh (PRKCQ) | %Inh (PRKD1) | %Inh (PRKD2) | %Inh (PRKD3) | %Inh (PRKG1) | %Inh (PRKG2) | %Inh (PRKR) | %Inh (PRKX) | %Inh (PRP4) | %Inh (PYK2) | %Inh (QSK) | %Inh (RAF1) | %Inh (RET) | %Inh (RIOK1) | %Inh (RIOK2) | %Inh (RIOK3) | %Inh (RIPK1) | %Inh (RIPK2) | %Inh (RIPK4) | %Inh (RIPK5)
Cc1cccc(-c2nc(Nc3ccc4[nH]ncc4c3)c3ccccc3n2)n1 [GW857175] | 27% | 99.8% | 99.9% | 98.1% | 0% | 2% | 0% | 0% | 13% | 0% | 4% | 8% | 13% | 39% | 8% | 29% | 0% | 0% | 44% | 35%
Cc1ccc(C(=O)Nc2ccc(Nc3ccnc4cc(-c5ccccn5)ccc34)cc2O)cc1.Cl [GW440146] | 6% | 17% | 0% | 18% | 0% | 0% | 0% | 9% | 12% | 1% | 0% | 8% | 26% | 14% | 3% | 81% | 0% | 52% | 3% | 0%
COc1ccc(Nc2nccc(NCCNC(=O)Nc3ccccc3F)n2)cc1 [GSK1379901] | 0% | 0% | 83% | 0% | 8% | 0% | 1% | 5% | 14% | 8% | 3% | 20% | 17% | 40% | 0% | 39% | 33% | 22% | 11% | 6%
Cc1cccc(-c2nc(C)cc(Nc3ccncc3)n2)n1 [GSK257997] | 0% | 78% | 80% | 85% | 0% | 6% | 0% | 1% | 13% | 0% | 0% | 100% | 18% | 20% | 16% | 14% | 8% | 19% | 7% | 0%
CS(=O)(=O)c1ccc(-c2c(-c3ncn[nH]3)sc(N3CCOCC3)c2C#N)cc1 | 0% | 19% | 11% | 14% | 12% | 6% | 0% | 32% | 0% | 0% | 0% | 0% | 5% | 0% | 0% | 0% | 6% | 0% | 0% | 18%
O=c1cc(N2CCOCC2)nc2n(Cc3cccc(Cl)c3Cl)ccn12 [GSK2286295] | 14% | 0% | 20% | 0% | 0% | 0% | 0% | 0% | 0% | 0% | 1% | 7% | 1% | 42% | 56% | 19% | 0% | 6% | 6% | 0%
O=C(O)COc1ncnc2cc(-c3ccc4[nH]ncc4c3)sc12 | 41% | 0% | 0% | 25% | 17% | 0% | 0% | 41% | 0% | 0% | 0% | 1% | 11% | 0% | 16% | 0% | 0% | 0% | 30% | 6%
Cl.c1ccc(-c2n[nH]cc2-c2ccnc(-c3ccc(CN4CCOCC4)cc3)c2)nc1 [GW776245] | 0% | 62% | 44% | 28% | 0% | 16% | 0% | 0% | 0% | 14% | 0% | 37% | 0% | 19% | 0% | 20% | 11% | 36% | 0% | 0%
O=C(Nc1n[nH]c2nc(-c3nccs3)c(Br)cc12)C1CC1 [SB-742251] | 32% | 0% | 0% | 0% | 0% | 0% | 0% | 0% | 51% | 0% | 19% | 8% | 12% | 30% | 0% | 29% | 15% | 10% | 17% | 0%
O=C(Nc1n[nH]c2nc(-c3nccs3)c(Br)cc12)C1CCCC1 [SB-742609] | 4% | 0% | 0% | 0% | 2% | 0% | 5% | 0% | 13% | 9% | 0% | 25% | 0% | 2% | 0% | 0% | 0% | 4% | 21% | 1%
Cc1cc(NCC(c2ccccc2)c2ccccc2)nc(NCc2ccc(C(F)(F)F)cc2)n1 [GW497681] | 0% | 0% | 6% | 0% | 0% | 0% | 0% | 6% | 29% | 6% | 0% | 18% | 0% | 22% | 0% | 9% | 0% | 9% | 0% | 0%
CS(=O)(=O)c1ccc(-c2nc3n(c2-c2ccncc2)CCC3)cc1 [SKF-105942] | 0% | 3% | 0% | 0% | 0% | 5% | 0% | 2% | 11% | 0% | 0% | 16% | 0% | 0% | 0% | 0% | 0% | 0% | 100% | 2%
Fc1cc(Cl)ccc1Nc1ccnc2cc(-c3ccc(CN4CCCCC4)o3)ccc12 [GW560116] | 0% | 0% | 0% | 0% | 0% | 0% | 0% | 0% | 21% | 0% | 29% | 8% | 22% | 12% | 0% | 0% | 8% | 61% | 0% | 0%
COc1ccc(CNC(=O)NC2CCN(c3ccnc(Nc4cc(OC)c(OC)c(OC)c4)n3)C2)cc1 (stereo not drawn) [GSK1379748] | 0% | 0% | 0% | 0% | 0% | 11% | 14% | 17% | 43% | 0% | 0% | 0% | 0% | 35% | 0% | 32% | 17% | 16% | 28% | 48%
Cc1nnc(-c2ccc3occ(-c4ccc(S(C)=O)cc4)c3c2)[nH]1 (stereo not drawn) | 0% | 0% | 4% | 0% | 0% | 0% | 0% | 51% | 10% | 26% | 3% | 4% | 31% | 13% | 31% | 0% | 100% | 13% | 0% | 0%
Nc1nc(-c2nccs2)c(-c2ccnc3ccccc23)s1 [GW693542] | 39% | 42% | 14% | 12% | 8% | 0% | 0% | 10% | 20% | 16% | 0% | 15% | 37% | 24% | 6% | 38% | 0% | 14% | 5% | 0%
Cc1cccc(-c2nc(Nc3cccc(C(N)=O)c3)c3ccccc3n2)n1 [GW876019] | 0% | 64% | 66% | 87% | 0% | 0% | 6% | 0% | 11% | 6% | 0% | 17% | 0% | 50% | 0% | 26% | 19% | 0% | 0% | 0%
Cc1cccc(-c2nc(-c3ccc(S(C)(=O)=O)cc3)sc2-c2ccnc(NCCc3ccccc3)c2)c1 | 26% | 1% | 0% | 0% | 20% | 20% | 0% | 0% | 9% | 4% | 0% | 93.4% | 30% | 17% | 15% | 18% | 3% | 6% | 0% | 0%
COc1ccc(Nc2nccc(-c3cccc(NC(=O)c4cc5cc(F)ccc5[nH]4)c3)n2)cc1 [GSK1229782] | 12% | 10% | 11% | 24% | 10% | 0% | 10% | 46% | 66% | 21% | 3% | 13% | 14% | 72% | 3% | 50% | 22% | 17% | 0% | 25%
CN(C)CCN(C)C(=O)c1cc(-c2ccncc2)c(-c2ccc(Cl)c(O)c2)o1.Cl.Cl [SB-710397] | 3% | 0% | 57% | 12% | 0% | 0% | 0% | 0% | 60% | 12% | 0% | 87% | 24% | 37% | 0% | 0% | 0% | 59% | 14% | 0%
O=C(Nc1n[nH]c2cc(-c3cccc(F)c3F)ccc12)C1CC1 [SB-733894] | 19% | 0% | 0% | 0% | 0% | 0% | 3% | 0% | 4% | 0% | 26% | 12% | 0% | 47% | 0% | 52% | 72% | 0% | 18% | 31%
